Reference: PubChem BioAssay (NCI)
This is part of a sample that, as a whole, favours compounds with a hit. Of some 83,000 tested, about 20% had one in any assay.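 Note: values are percent growth. 100 is the growth of untreated cells, values between 100 and 0 indicate rising inhibition; between -100 and 0 indicates cell death.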 Activity calls are given as the source filed them. How the source made its calls: active means growth percent below 10; inactive means the rest.

How the values were obtained:
Test in all cases: NCI-60 one-dose screen, 48 h (100 = growth as untreated, 0 = no growth, -100 = all killed)
Settings in all cases: 10 µM unless noted
[1] = system: DU-145 prostate
[2] = system: K-562 leukemia
[3] = system: MALME-3M melanoma
[4] = system: MDA-MB-231 breast
[5] = system: RXF 393 renal
[6] = system: SF-268 CNS
[7] = system: SF-295 CNS
[8] = system: SF-539 CNS
[9] = system: UACC-257 melanoma
[10] = system: M14 melanoma
[11] = system: HCT-15 colon
[12] = system: HT29 colon
[13] = system: SNB-75 CNS
[14] = system: SNB-19 CNS
[15] = system: U251 CNS
[16] = system: PC-3 prostate
[17] = system: SK-MEL-5 melanoma
[18] = system: UACC-62 melanoma
[19] = system: LOX IMVI melanoma
[20] = system: SK-MEL-28 melanoma

Measured: growth

Nc1ccc2c(c1)c(N)nn2C(=O)Nc1ccc(Cc2ccccc2)cc1
active: [2] -5.66% | [18] 7.09%
inactive: [1] 79.3% | [3] 75.3% | [4] 60.6% | [5] 99.8% | [6] 83.9% | [7] 48% | [8] 73.6% | [9] 79.1% | [10] 46.8% | [11] 44.5% | [12] 76.8% | [13] 126% | [14] 105% | [15] 59.9% | [16] 60.2% | [17] 71.7% | [19] 40.3% | [20] 115%

CCCCC1CCCCN1C(=O)OCC (stereo not given)
inactive: [1] 108% | [2] 107% | [3] 108% | [4] 107% | [5] 152% | [6] 106% | [7] 127% | [8] 99.7% | [9] 108% | [10] 101% | [11] 103% | [12] 94.1% | [13] 97.8% | [14] 106% | [15] 96.1% | [16] 93.5% | [17] 111% | [18] 107% | [19] 101% | [20] 104%

CCCCCCCCCCN(CCCCCCCCCC)CC(=O)c1ccc2cc(Br)c3ccccc3c2c1
active: [2] -46.6% | [3] -78.2% | [10] -11.7% | [12] 3.77% | [15] -9.35% | [16] -71.7%
inactive: [1] 71.7% | [4] 67.1% | [5] 95.5% | [6] 81% | [7] 91.8% | [8] 89% | [9] 87% | [11] 64.9% | [13] 68.7% | [14] 88% | [17] 93.6% | [18] 93.9% | [19] 21.6% | [20] 113%

NC(N)=Nc1nc2ccccc2n2c1nc1ccccc12
inactive: [1] 33.3% | [2] 17.9% | [3] 35.6% | [4] 53.2% | [5] 35% | [6] 28.5% | [7] 24.2% | [8] 50.3% | [9] 60.3% | [10] 42.6% | [11] 25.9% | [12] 18.2% | [13] 43.7% | [14] 38.8% | [15] 27.8% | [16] 48.5% | [17] 58.6% | [18] 40.7% | [19] 20.6% | [20] 82.3%

CCN(CC)CCN1CC(O)=C(c2nc(-c3ccc(Cl)cc3)cs2)C1=N
inactive: [1] 66.4% | [4] 12.6% | [5] 25% | [7] 24% | [13] 46.7% | [14] 66.3% | [16] 76%
active: [2] 1.62% | [3] -44.3% | [6] 4.19% | [8] -69.8% | [9] -38.4% | [10] -57.1% | [11] -13.4% | [12] -18.1% | [15] -48.2% | [17] -1.71% | [18] -81.4% | [19] -61.4% | [20] -66.7%

Cc1ccc(-c2c(-c3ccccc3)c(=O)oc3ccc(C)cc23)cc1
inactive: [1] 116% | [2] 76% | [3] 92.9% | [4] 91% | [5] 107% | [6] 91.8% | [7] 104% | [8] 109% | [9] 86.8% | [10] 102% | [11] 52.1% | [12] 101% | [13] 86.3% | [14] 94.8% | [15] 83.1% | [16] 56.4% | [17] 90.9% | [18] 76.1% | [19] 96.2% | [20] 110%

Cc1c(Cl)cc(-n2c(=O)c3ccccc3c3ccccc3c2=O)cc1Cl
inactive: [1] 121% | [2] 106% | [3] 90.5% | [4] 84.2% | [5] 123% | [6] 105% | [7] 102% | [8] 110% | [9] 104% | [10] 93% | [11] 110% | [12] 103% | [13] 89.9% | [14] 104% | [15] 102% | [16] 82% | [17] 107% | [18] 92.6% | [19] 95.2% | [20] 117%

Cc1ccc(Nc2ccc(Nc3ccc(C)cc3)c3c2C(=O)c2cccc(O)c2C3=O)cc1
inactive: [1] 114% | [2] 94.3% | [3] 120% | [4] 88.7% | [5] 110% | [6] 104% | [7] 126% | [8] 105% | [9] 105% | [10] 104% | [11] 100% | [12] 117% | [13] 93.8% | [14] 104% | [15] 104% | [16] 78.9% | [17] 95.9% | [18] 87.1% | [19] 91.5% | [20] 118%

CCN1C(=O)N(CC)C2Nn3c(s/c(=C4\C(=O)N(C)c5ccccc54)c3=O)=NC21 (stereo not given)
active: [5] -17.4% | [8] 9.32% | [13] 9.74%
inactive: [1] 18.1% | [2] 14.9% | [3] 48.3% | [4] 43.6% | [6] 55.5% | [7] 52.2% | [9] 61.8% | [10] 13.1% | [11] 29.7% | [12] 74.9% | [14] 56.5% | [15] 39.7% | [16] 27.8% | [17] 36.4% | [18] 51% | [19] 55.9% | [20] 59.3%

Cc1ccc(-c2cc(-c3cccnc3)[nH]c(=O)c2C#N)cc1
inactive: [1] 110% | [2] 108% | [3] 112% | [4] 109% | [5] 105% | [6] 99.3% | [7] 102% | [8] 99.9% | [9] 108% | [10] 112% | [11] 103% | [12] 107% | [13] 85.2% | [14] 97% | [15] 101% | [16] 110% | [17] 105% | [18] 96.9% | [19] 96.9% | [20] 109%

O=C(N/N=C/C=C/c1ccc([N+](=O)[O-])o1)c1cc2ccccc2cc1O
inactive: [7] 14.4% | [13] 43.4%
active: [1] -21.7% | [2] 4.52% | [3] -68% | [4] -15.9% | [5] -63.2% | [6] -20.3% | [8] -83.6% | [9] -56.3% | [10] -100% | [11] -12.3% | [12] -11.7% | [14] -34.4% | [15] -16% | [16] 4.52% | [17] -100% | [18] -64.3% | [19] -79.5% | [20] -66.5%

CC(C)CCC[C@@H](C)[C@H]1CC[C@H]2[C@@H](Nc3ccc(O)cc3)CCC[C@]12C
inactive: [1] 96.5% | [2] 105% | [3] 133% | [4] 109% | [5] 70.6% | [6] 80.2% | [7] 98.5% | [8] 17.5% | [9] 42.2% | [10] 102% | [11] 70.8% | [12] 89.5% | [13] 75.8% | [14] 111% | [15] 91.8% | [16] 33.5% | [17] 97.9% | [18] 76.5% | [19] 34.7% | [20] 97.9%

Cc1c(C(=O)NC(Cc2ccccc2)C(O)C(=O)NCc2ccc(F)cc2)[nH]c2ccccc2c1=O (stereo not given)
inactive: [1] 109% | [2] 94.2% | [3] 111% | [4] 102% | [5] 114% | [6] 104% | [7] 103% | [8] 108% | [9] 103% | [10] 109% | [11] 103% | [12] 102% | [13] 99.1% | [14] 100% | [15] 90.2% | [16] 103% | [17] 103% | [18] 111% | [19] 101% | [20] 107%

CC1(C)CC(=O)C2=C(C1)N(c1ccc(OC(F)(F)F)cc1)C(N)=C(C#N)C2c1ccc(Cl)cc1 (stereo not given)
inactive: [1] 91.3% | [2] 86.5% | [3] 85% | [4] 80.8% | [5] 66.7% | [6] 74.3% | [7] 81.6% | [8] 82.2% | [9] 84.1% | [10] 93.7% | [11] 97.1% | [12] 87.2% | [13] 52.6% | [14] 57.4% | [15] 56.2% | [16] 76.8% | [17] 93.8% | [18] 85.5% | [19] 86% | [20] 96.2%

O=c1[nH]nc(-c2ccccc2)c2c(-c3ccccc3)onc12
inactive: [1] 25.1% | [3] 37.2% | [4] 50.3% | [5] 12.3% | [6] 42% | [7] 35.7% | [9] 71.2% | [10] 45.4% | [11] 32.2% | [12] 22.2% | [14] 49.9% | [15] 30.6% | [16] 26.6% | [17] 11% | [18] 34% | [19] 49.6% | [20] 69.8%
active: [2] 9.89% | [8] 0.0732% | [13] -5.82%
